Eight compounds from PubChem BioAssay (Tox21) can be followed below.

Values without a mark were called inactive. Records with an inconclusive call do not appear. Active and inactive are the calls of the source. Calls come from the whole dose curve; as a rule, active = well fitted curve in the direction sought with a large enough effect in the repeat runs; inconclusive = weak or mixed curves; inactive = no such curve, though single readings can be large; an effect the other way counts as inactive or inconclusive.

Test [1] can be described thus: qHTS RealTime-Glo MT Cell Viability Assay in HepG2 cells - 8 hour (AID 1224873). Note: nearly all actives have a fitted effect of over 55% in size. The method in brief:
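Real-time viability: cells seeded at 600 per well together with NanoLuc and cell-permeant prosubstrate, compounds added after 5 h incubation. Luminescence tracked at 0, 8, 16, 24, 32 and 40 h of exposure.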
In general terms: In qHTS, concentration-response curves come from the screen itself.

A short description of test [2]: qHTS RealTime-Glo MT Cell Viability Assay in HEK293 cells - 40 hour (AID 1224874). Note: nearly all actives have a fitted effect of over 50% in size. Particulars: RealTime-Glo luminescence; max response: stronger effect = lower value. The method in brief: (§1)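 Tox21 screen in HEK293 using RealTime-Glo MT chemistry, with cells and reagent co-dispensed. Luminescence proportional to viable cell number was captured at intervals during 40 h compound exposure at 37 C.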

A short description of test [3]: A CellTox Green Cytotoxicity Assay to monitor cytotoxicity in HepG2 cells - 16 hour (AID 1224876). Note: nearly all actives have a fitted effect of over 45% in size. The procedure, abridged:
(§2)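 Nonlytic assay: viable cells exclude the dye, so fluorescence scales with cell death. HepG2 at 600 cells/well, compounds added after 5 h, signal read across 40 h.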

Test [4] in a line: qHTS RealTime-Glo MT Cell Viability Assay in HepG2 cells - 32 hour (AID 1224877). Note: nearly all actives have a fitted effect of over 55% in size. The method in brief: (§3)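 qHTS, HepG2, 600 cells/well, RealTime-Glo (NanoLuc + prosubstrate) added with cells; 5 h preincubation; DMSO compound addition; 37 C; luminescence at 0/8/16/24/32/40 h.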
Test [5] can be described thus: A CellTox Green Cytotoxicity Assay to monitor cytotoxicity in HepG2 cells - 24 hour (AID 1224878). Note: nearly all actives have a fitted effect of over 45% in size. The procedure, abridged: as §2
A short description of test [6]: A CellTox Green Cytotoxicity Assay to monitor cytotoxicity in HepG2 cells - 40 hour (AID 1224879). Note: nearly all actives have a fitted effect of over 40% in size. The procedure, abridged:
as §2

Test [7] in a line: qHTS RealTime-Glo MT Cell Viability Assay in HEK293 cells - 0 hour (AID 1224880). Note: nearly all actives have a fitted effect of over 45% in size. Note: potency is the fitted concentration of half-maximal effect. The procedure, abridged: as §1
The nature of test [8]: A CellTox Green Cytotoxicity Assay to monitor cytotoxicity in HepG2 cells - 0 hour (AID 1224882). Note: nearly all actives have a fitted effect of over 35% in size. The procedure, abridged:
as §2

Test [9] is described as follows: A CellTox Green Cytotoxicity Assay to monitor cytotoxicity in HepG2 cells - 32 hour (AID 1224883). Note: nearly all actives have a fitted effect of over 50% in size. The procedure, abridged: as §2
A short description of test [10]: qHTS RealTime-Glo MT Cell Viability Assay in HepG2 cells - 16 hour (AID 1224885). Note: nearly all actives have a fitted effect of over 50% in size. The procedure, abridged: as §3
Test [11] in a line: qHTS RealTime-Glo MT Cell Viability Assay in HEK293 cells - 24 hour (AID 1224886). Note: top concentration of the series differs between compounds; nearly all actives have a fitted effect of over 50% in size. The procedure, abridged:
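Assay medium contained NanoLuc luciferase plus cell-permeant prosubstrate, added with HEK293 cells at 600 cells/well. After 5 h at 37 C/5% CO2 compounds were added; plates stayed at 37 C for 40 h with serial luminescence reads.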

Test [12] in a line: qHTS RealTime-Glo MT Cell Viability Assay in HEK293 cells - 8 hour (AID 1224887). The method in brief: as §1
Test [13] in a line: qHTS RealTime-Glo MT Cell Viability Assay in HepG2 cells - 0 hour (AID 1224889). Note: nearly all actives have a fitted effect of over 50% in size. Note: potency is the fitted concentration of half-maximal effect. The method in brief:
as §3

Test [14] is described as follows: A CellTox Green Cytotoxicity Assay to monitor cytotoxicity in HepG2 cells - 8 hour (AID 1224890). Note: nearly all actives have a fitted effect of over 45% in size. The method in brief:
as §2

Test [15] is described as follows: qHTS assay to identify small molecule antagonists of the estrogen receptor alpha (ER-alpha) signaling pathway using the BG1 cell line in the presence of 0.1 nM 17-beta-estradiol - cell viability counter screen (AID 1259241). Note: nearly all actives have a fitted effect of over 40% in size. Note: potency is the fitted concentration of half-maximal effect. The method in brief: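 The cell line endogenously expresses full-length ER-alpha and carries four EREs driving luciferase. Cells are cultured 5 days hormone-free, treated 22 hr with compounds and 0.1 nM estradiol, then viability is read by fluorescence.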

The nature of test [16]: A CellTox Green Cytotoxicity Assay to monitor cytotoxicity in HEK293 cells - 32 hour (AID 1224881). Note: nearly all actives have a fitted effect of over 40% in size. The method in brief: (§4)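 Seeding of HEK293 cells together with cytotoxicity dye preceded a 5 h incubation at 37 C/5% CO2. Test compounds in DMSO were then added and fluorescence monitored across 40 h.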
The nature of test [17]: A CellTox Green Cytotoxicity Assay to monitor cytotoxicity in HEK293 cells - 8 hour (AID 1224884). Note: nearly all actives have a fitted effect of over 35% in size. The method in brief:
as §4

A short description of test [18]: A CellTox Green Cytotoxicity Assay to monitor cytotoxicity in HEK293 cells - 16 hour (AID 1224888). Note: nearly all actives have a fitted effect of over 35% in size. The procedure, abridged:
as §4

A short description of test [19]: A CellTox Green Cytotoxicity Assay to monitor cytotoxicity in HEK293 cells - 24 hour (AID 1224875). The method in brief:
as §4
% is set by controls: 0 for no effect and ±100 for the full control effect.

Regarding `CC(S)C(=O)NCC(=O)O` (stereo not drawn), the compound was classed as inactive in [1], in test [3], in test [4], in [5], in [8] and in [10]. For the same compound, the compound was called inactive in test [14]. Also, the max response in test [2] was 11.2%. The Potency result in [6], in test [7], in test [9], in test [11], in test [12] and in test [13] was “inactive” throughout. In test [15], the Potency result is “inactive”.

`CC(C)(C)OC(=O)c1ccc(O)cc1`: the compound was called inactive in test [1], in test [4], in test [8], in test [10], in [18] and in [14]. Further, the max response in test [2] was -26.7%. The Potency entry in test [7], in test [16], in test [17], in [11], in test [12] and in [15] was “inactive” throughout.

Take `Nc1ccc([N+](=O)[O-])c(N)c1`: the call in test [1], in test [3], in test [4], in [5], in [10] and in [18] was inactive. Further, the compound was called inactive in [14]. Besides, the max response in test [2] was -10.3%. Also, the Potency entry in test [6], in test [16], in [9], in [11], in test [12] and in test [13] was “inactive” throughout. The Potency in test [15] was 53.1 µM (active).

As to `C[C@H](N)[C@H](O)c1cccc(O)c1`, the call in test [1], in [19], in [3], in test [4], in test [5] and in [8] was inactive. Also, the call in test [18] was inactive. Besides, the max response in test [2] was -0.629%. For the same compound, the Potency result in test [6], in test [16], in [9], in [17], in [11] and in [12] was “inactive” each time. Moreover, the Potency entry in test [13] and in test [15] was “inactive” in each case.

As for `O=C1c2ccccc2C(=O)c2cc(S(=O)(=O)O)ccc21`, the compound was called inactive in test [1], in [19], in [3], in test [4], in test [5] and in test [8]. For the same compound, the compound was called inactive in test [10], in test [18] and in [14]. For the same compound, the Potency entry in test [6], in test [7], in test [16], in test [9], in test [13] and in [15] was “inactive” throughout.

As for `COc1ccc(-c2cc(=O)c3c(O)cc(O[C@@H]4O[C@H](CO[C@@H]5O[C@@H](C)[C@H](O)[C@@H](O)[C@H]5O)[C@@H](O)[C@H](O)[C@H]4O)cc3o2)cc1O`, the call in test [1], in test [19], in test [3], in test [4] and in test [18] was inactive. For the same compound, in [2], the max response was 1.76%. Also, the Potency entry in test [6], in [7], in test [16], in test [9], in [17] and in test [11] was “inactive” each time. For the same compound, the Potency result in test [12], in test [13] and in test [15] was “inactive” each time.

Take `COCCOC(=O)C1=C(C)NC(C)=C(C(=O)OC(C)C)C1c1cccc([N+](=O)[O-])c1` (stereo not drawn): the compound was classed as inactive in test [19], in test [3], in test [5], in [8] and in test [18]. Also, the Potency result in test [6], in [16], in test [9], in test [17] and in test [15] was “inactive” throughout. For the same compound, the Potency was 2.39 µM (active) in test [7] and 0.601 µM (active) in test [13].

On to `CCCCNC1CC(C)(C)NC(C)(C)C1`, for which the outcome in test [1], in [19], in [3], in test [4], in [5] and in test [8] was inactive. In addition, the result in test [18] and in test [14] was inactive. In addition, the Potency result in test [6], in test [7], in [16], in test [9], in [17] and in test [11] was “inactive” each time. For the same compound, the Potency entry in test [12], in [13] and in test [15] was “inactive” throughout.
